Assay results: the supplement of paper PMC11732987, “Enantioselective OTUD7B fragment discovery through chemoproteomics screening and high-throughput optimisation” (Communications Chemistry, 2025)

Columns and labels:
Assay in all cases: log2 ratio of Biotin-Ahx-Ub-VS probe labelling (fragment/DMSO); higher = less target engagement (more negative = stronger competition), active = hit call of the paper (q ≤ 0.05, log2 ratio ≤ -1)
Details in all cases: compound concentration: 200 uM; treatment time: 3 h
[1] = molecular target: T1, ALG13 (UniProt Q9NP73)
T1 sequence (whole entry): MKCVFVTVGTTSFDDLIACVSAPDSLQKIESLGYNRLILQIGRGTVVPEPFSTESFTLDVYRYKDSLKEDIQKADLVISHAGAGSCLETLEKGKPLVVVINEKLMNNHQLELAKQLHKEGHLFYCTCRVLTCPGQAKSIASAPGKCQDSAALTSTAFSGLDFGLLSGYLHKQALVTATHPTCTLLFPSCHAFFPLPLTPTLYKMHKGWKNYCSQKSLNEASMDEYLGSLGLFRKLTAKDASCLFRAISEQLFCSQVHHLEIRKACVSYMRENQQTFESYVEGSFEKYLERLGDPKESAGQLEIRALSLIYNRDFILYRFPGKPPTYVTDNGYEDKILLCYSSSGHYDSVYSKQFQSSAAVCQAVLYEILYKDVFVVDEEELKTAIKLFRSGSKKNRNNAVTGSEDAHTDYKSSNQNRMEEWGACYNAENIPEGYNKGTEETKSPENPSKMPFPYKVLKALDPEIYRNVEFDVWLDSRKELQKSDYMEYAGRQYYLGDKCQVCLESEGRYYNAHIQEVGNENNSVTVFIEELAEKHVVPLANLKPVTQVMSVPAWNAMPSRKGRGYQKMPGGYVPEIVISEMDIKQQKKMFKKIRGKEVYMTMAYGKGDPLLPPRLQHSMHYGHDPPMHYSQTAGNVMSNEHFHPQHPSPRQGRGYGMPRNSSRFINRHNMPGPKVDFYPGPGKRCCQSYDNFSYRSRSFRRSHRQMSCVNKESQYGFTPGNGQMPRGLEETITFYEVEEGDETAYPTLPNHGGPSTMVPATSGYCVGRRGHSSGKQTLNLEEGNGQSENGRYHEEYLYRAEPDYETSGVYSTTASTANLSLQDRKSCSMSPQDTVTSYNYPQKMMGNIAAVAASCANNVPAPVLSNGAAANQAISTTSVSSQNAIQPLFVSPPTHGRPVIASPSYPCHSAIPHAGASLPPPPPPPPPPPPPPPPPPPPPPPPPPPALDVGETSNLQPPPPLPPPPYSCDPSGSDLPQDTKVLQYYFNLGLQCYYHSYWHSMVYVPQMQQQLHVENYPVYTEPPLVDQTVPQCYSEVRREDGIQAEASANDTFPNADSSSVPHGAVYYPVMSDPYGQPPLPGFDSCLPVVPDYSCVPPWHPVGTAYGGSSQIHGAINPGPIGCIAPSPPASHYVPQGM
Summary of the method: (§1)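 Lysate from HEK293T cells, 495 µg per sample in Tris/CHAPS/IGEPAL buffer with protease inhibitors, was treated for 3 h in triplicate with fragment at 200 µM or vehicle. Biotin-Ahx-Ub-VS was next added at 0.5 µM final for 1 h. The labelled DUBs were enriched with NeutrAvidin, digested with LysC and trypsin, and run by diaPASEF LC-MS/MS, with values given as average log2 fragment/vehicle ratios by unpaired t-test on global-median-normalised Spectronaut quantities of proteins with ≥2 unique peptides.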

[2] = molecular target: ATXN3 (UniProt P54252)
Summary of the method: as §1

[3] = molecular target: T2, BAP1 (UniProt Q92560)
T2 sequence (whole entry): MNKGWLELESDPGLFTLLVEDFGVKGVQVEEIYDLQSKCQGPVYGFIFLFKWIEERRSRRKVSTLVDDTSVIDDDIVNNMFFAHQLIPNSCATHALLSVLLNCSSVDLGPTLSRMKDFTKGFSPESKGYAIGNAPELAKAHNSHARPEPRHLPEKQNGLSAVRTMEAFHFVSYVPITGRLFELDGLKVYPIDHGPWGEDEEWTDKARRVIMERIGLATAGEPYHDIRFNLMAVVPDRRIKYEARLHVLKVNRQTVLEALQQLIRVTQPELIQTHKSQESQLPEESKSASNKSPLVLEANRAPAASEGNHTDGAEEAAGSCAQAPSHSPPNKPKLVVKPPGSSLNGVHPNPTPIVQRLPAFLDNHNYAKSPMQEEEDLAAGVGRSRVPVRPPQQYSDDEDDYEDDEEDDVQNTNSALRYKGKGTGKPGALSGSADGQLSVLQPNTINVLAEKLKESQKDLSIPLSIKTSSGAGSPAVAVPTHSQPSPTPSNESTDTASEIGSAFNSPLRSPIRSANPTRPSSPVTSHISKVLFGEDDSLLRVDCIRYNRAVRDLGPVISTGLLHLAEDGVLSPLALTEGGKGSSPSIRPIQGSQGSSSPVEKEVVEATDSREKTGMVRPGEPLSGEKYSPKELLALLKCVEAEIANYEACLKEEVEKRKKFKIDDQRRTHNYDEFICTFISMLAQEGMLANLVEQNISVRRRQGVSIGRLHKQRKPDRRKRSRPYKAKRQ
Summary of the method: as §1

[4] = molecular target: EIF3F (UniProt O00303)
Summary of the method: as §1

[5] = molecular target: EIF3H (UniProt O15372)
Summary of the method: as §1

[6] = molecular target: T3, FAM105A (UniProt Q9NUU6)
T3 sequence (whole entry): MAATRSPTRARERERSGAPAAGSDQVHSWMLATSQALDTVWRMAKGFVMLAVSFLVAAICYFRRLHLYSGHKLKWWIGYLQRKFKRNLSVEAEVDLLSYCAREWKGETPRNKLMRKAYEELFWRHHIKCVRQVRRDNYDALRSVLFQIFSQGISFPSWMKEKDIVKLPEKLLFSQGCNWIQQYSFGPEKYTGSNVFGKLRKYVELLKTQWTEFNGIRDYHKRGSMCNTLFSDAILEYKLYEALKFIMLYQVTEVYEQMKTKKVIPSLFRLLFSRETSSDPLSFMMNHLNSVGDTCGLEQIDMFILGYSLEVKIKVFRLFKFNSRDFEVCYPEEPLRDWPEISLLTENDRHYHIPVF
Summary of the method: as §1

[7] = molecular target: OTUB1 (UniProt Q96FW1)
Summary of the method: as §1

[8] = molecular target: T4, OTUD4 (UniProt Q01804)
T4 sequence (whole entry): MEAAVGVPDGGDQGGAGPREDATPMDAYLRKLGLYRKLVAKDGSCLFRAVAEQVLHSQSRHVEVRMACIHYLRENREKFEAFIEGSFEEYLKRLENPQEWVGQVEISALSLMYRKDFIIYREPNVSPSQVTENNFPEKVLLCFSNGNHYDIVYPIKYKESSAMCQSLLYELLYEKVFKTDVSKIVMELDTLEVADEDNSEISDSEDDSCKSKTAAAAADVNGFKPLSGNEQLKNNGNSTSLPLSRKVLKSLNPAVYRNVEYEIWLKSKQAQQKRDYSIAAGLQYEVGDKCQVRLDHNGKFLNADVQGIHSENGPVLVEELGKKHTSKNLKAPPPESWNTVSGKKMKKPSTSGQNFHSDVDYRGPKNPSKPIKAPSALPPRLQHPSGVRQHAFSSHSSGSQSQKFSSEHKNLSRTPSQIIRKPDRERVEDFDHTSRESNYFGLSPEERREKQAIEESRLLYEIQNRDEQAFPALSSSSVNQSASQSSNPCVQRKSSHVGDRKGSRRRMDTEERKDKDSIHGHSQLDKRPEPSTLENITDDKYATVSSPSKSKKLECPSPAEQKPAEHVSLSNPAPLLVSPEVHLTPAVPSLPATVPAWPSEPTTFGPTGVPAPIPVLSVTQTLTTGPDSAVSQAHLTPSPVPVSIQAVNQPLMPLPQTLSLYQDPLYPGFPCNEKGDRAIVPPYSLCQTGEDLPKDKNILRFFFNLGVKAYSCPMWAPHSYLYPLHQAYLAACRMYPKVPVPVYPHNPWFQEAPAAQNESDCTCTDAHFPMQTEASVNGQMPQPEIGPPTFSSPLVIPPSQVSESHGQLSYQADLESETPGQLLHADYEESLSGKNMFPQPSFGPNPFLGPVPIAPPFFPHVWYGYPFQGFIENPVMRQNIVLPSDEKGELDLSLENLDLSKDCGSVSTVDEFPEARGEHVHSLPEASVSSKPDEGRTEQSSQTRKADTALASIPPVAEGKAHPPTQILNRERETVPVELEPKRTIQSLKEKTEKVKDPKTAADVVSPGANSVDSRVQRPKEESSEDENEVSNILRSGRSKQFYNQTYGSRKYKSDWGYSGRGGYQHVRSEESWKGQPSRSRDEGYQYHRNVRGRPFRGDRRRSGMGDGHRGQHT
Summary of the method: as §1

[9] = molecular target: T5, OTUD5 (UniProt Q96G74)
T5 sequence (whole entry): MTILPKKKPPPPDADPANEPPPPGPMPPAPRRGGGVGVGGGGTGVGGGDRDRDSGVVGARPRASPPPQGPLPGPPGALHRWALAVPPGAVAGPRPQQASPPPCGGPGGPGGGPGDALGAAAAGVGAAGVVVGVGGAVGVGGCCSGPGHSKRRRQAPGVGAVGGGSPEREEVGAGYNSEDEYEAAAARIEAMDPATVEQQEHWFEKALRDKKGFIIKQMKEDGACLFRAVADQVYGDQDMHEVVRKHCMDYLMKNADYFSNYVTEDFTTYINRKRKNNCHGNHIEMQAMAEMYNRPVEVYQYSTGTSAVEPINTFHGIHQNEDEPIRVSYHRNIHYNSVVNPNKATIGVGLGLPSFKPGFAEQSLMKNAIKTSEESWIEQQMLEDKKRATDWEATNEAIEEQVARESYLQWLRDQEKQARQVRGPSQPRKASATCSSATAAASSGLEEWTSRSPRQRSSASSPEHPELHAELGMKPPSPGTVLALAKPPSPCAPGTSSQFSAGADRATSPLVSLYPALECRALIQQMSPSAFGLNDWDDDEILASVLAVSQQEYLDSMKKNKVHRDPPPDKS
Summary of the method: as §1

Measured: log2 ratio of Biotin-Ahx-Ub-VS probe labelling

Chain of ATXN3 (P54252 whole entry): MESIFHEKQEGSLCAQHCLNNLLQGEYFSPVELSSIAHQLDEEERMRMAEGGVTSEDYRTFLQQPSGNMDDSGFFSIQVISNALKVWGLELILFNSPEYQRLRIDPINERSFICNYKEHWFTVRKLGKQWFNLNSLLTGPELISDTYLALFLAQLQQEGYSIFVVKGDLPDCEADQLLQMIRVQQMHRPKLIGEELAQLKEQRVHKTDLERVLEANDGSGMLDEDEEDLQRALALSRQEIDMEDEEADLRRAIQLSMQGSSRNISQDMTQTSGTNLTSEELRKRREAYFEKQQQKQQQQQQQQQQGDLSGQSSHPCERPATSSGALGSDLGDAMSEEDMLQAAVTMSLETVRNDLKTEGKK
Chain of EIF3H (O15372 whole entry): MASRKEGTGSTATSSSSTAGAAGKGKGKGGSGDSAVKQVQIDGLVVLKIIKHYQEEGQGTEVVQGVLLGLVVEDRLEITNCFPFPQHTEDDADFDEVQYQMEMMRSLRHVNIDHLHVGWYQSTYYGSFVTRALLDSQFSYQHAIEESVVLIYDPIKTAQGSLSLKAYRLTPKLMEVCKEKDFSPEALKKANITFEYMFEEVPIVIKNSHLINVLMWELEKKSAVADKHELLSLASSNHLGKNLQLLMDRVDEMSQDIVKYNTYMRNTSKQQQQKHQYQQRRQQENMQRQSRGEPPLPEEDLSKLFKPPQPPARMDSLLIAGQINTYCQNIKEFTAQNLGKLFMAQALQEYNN
Chain of EIF3F (O00303 whole entry): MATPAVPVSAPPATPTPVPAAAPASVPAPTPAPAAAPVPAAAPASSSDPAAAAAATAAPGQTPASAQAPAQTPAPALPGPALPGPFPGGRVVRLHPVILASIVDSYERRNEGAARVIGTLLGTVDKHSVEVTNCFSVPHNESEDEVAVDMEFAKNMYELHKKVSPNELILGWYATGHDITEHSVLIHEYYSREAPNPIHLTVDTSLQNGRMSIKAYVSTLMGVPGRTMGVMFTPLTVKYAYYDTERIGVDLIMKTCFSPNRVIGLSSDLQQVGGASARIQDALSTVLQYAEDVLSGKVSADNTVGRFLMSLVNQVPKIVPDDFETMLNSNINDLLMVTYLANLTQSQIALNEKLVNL
Chain of OTUB1 (Q96FW1 whole entry): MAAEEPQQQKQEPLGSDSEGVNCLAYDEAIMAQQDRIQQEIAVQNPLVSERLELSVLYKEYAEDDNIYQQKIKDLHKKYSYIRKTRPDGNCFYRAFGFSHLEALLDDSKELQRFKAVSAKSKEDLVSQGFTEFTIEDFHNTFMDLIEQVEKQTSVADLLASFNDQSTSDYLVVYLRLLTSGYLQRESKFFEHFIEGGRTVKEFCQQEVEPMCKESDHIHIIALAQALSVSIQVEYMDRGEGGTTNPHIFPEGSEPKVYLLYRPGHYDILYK

O=C(CCl)N(Cc1ccsc1)C1CC1
inactive: [1] 0.115 | [2] -0.173 | [3] -0.841 | [4] -0.0964 | [5] 0.0796 | [6] -0.378 | [7] -0.191 | [8] -0.285 | [9] -0.657
